PubChem BioAssay
Values joined by “and” are separate entries in the source; they are usually repeats but may differ in a detail not shown here. Identical values can stand only once. Active and inactive are the calls of the source. Unless noted, how the calls were made is not given here.

Assays:
[1] = tested on: XIP peptide (Xip251-270) binding; assay: small-molecule binders of XIP peptide, primary screen, biochemical, small-molecule microarray, fluorescence 635/667 nm, 0.1 µg/mL protein (AID 1182); details: fluorescent protein binding, 635 nm, higher = more signal, called active from +8 up or from −8 down
XIP peptide (Xip251-270) = assay: small-molecule binders of XIP peptide, primary screen, biochemical, small-molecule microarray, fluorescence 635/667 nm, 0.5 µg/mL protein (AID 1183); details: small-molecule microarray binding, fluorescence 635 nm; higher = more signal
[2] = Plasmodium falciparum growth inhibition, primary screen, strain 3D7, DAPI fluorescence, 100 nL (AID 1184);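 further: parasites grown inside human red blood cells in medium with human serum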; details: P. falciparum 3D7 growth, 3 d, higher = more signal
[3] = target: Homeobox protein Hox-A13 (Mus musculus) (UniProt Q62424); assay: inhibitors of HoxA13-DNA binding, primary screen, biochemical, fluorescence polarization, labeled oligonucleotide (AID 1185); details: 15 min, higher = more signal, called active from +8 up or from −8 down
Sequence of Homeobox protein Hox-A13 (Mus musculus) (Q62424 whole entry, looked up): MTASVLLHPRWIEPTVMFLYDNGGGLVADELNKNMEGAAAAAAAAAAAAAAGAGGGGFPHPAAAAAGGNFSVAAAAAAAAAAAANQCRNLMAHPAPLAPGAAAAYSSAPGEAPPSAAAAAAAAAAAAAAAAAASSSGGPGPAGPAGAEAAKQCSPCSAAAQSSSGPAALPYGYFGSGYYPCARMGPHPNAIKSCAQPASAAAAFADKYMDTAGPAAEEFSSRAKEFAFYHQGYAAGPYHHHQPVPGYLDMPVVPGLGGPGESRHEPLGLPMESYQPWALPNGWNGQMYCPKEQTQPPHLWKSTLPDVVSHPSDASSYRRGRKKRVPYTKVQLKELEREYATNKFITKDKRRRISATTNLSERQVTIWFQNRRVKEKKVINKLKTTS

[4] = inhibitors of hydroxyurea-induced Chk1 phosphorylation, primary screen, imaging, HeLa, phospho-Chk1 antibody, percent positive cells (AID 1186); details: hydroxyurea-induced phospho-Chk1 immunofluorescence imaging, higher = more signal
[5] = inhibitors of hydroxyurea-induced Chk1 phosphorylation, primary screen, imaging, HeLa, phospho-Chk1 nuclear intensity (AID 1187); details: hydroxyurea-induced phospho-Chk1 immunofluorescence imaging, higher = more signal

Structure (SMILES) | composite z-score [1] | composite z-score (XIP peptide (Xip251-270)) | z-score [2] | z-score [3] | z-score [4] | z-score [5]
COC(=O)C1=C(C)N(Cc2ccccc2)[C@]23O[C@](C(=O)OC)(C(=O)N2[C@@H]1c1ccccc1)[C@@H](c1ccccc1)[C@@H]3C(=O)c1ccccc1 | 0.114 (inactive) and 0.416 (inactive) | -0.0935 and 0.0333 | -0.362 and 0.318 | -0.11 (inactive) and -0.0833 (inactive) |  | 
CC(C)[Si]1(C(C)C)OCc2cc(CCCc3cc4c(c(CCc5ccccc5)n3)[Si](C(C)C)(C(C)C)OC4)nc(CCc3ccccc3)c21 | -0.189 (inactive) and -0.0317 (inactive) | -1.31 and -0.189 | 0.0742 and 1.55 | -1.38 (inactive) and -0.138 (inactive) | -0.72 (inactive) and 0.618 (inactive) | -0.625 (inactive) and -0.0158 (inactive)
CC(CO)N1C(=O)[C@@H]2C3C(=O)OCCC=C[C@H]3OC23C=CCN(CCN2CCOCC2)C(=O)[C@@H]13 (stereo partly specified) | -0.163 (inactive) and 0.286 (inactive) | -0.0259 and 0.321 | -0.195 and 0.513 | -6.39 (inactive) and -7.63 (inactive) | 0.079 (inactive) and 0.456 (inactive) | -0.204 (inactive) and 0.371 (inactive)
O=c1n(-c2ccccc2)c(=O)n2n1CC[C@@H]1C(=NOC[C@@H](O)COCc3ccco3)[C@H]3O[C@H]3[C@@H](O)[C@@H]12 | 0.0643 (inactive) and 0.158 (inactive) | 0.0433 and -0.0465 | -1.77 and -0.681 | -0.683 (inactive) and -1.44 (inactive) |  | 
C[C@@H]1CC[C@H]2C(=O)NC[C@@H](O)CN2[C@H]1c1ccc(Br)cc1 | 0.21 (inactive) and 0.567 (inactive) | 0.22 and 0.889 | -0.601 and 0.863 | -2.22 (inactive) and -1.74 (inactive) |  | 
Cc1cc2c(nc1C)CCCN2CC(C)ON=C[C@@H](C)[C@H](OCc1ccccc1)C(C)C (stereo partly specified) | -0.144 (inactive) | -0.0166 | 0.5 | -0.838 (inactive) |  | 
C[C@@]1([C@@H](NC(=O)Cc2ccccc2)c2ccc(-c3ccccc3)cc2)C[C@H]1C1CCCCC1 | 0.142 (inactive) and -0.175 (inactive) and -0.0036 (inactive) | 0.0261 and -0.867 and 0.444 | -1.3 and -0.345 and -1.39 | 1.49 (inactive) and -0.249 (inactive) and -1.63 (inactive) | 0.641 (inactive) and 0.338 (inactive) and 0.416 (inactive) | 1.03 (inactive) and 0.448 (inactive) and -0.21 (inactive)
Cc1ccc(S(=O)(=O)N[C@H]2COC(=O)[C@@H](C)COC(=O)[C@H](C)NC(=O)CC=C[C@H]2C)cc1 | 0.0287 (inactive) | -0.188 | -0.208 | -0.0362 (inactive) |  | 
C=CC[C@@H](O)c1ccc(O)c(F)c1 | -0.316 (inactive) and -0.555 (inactive) | 0.849 and -1.57 | 0.408 and -0.881 | -2.13 (inactive) and -0.155 (inactive) | -0.0057 (inactive) and -0.138 (inactive) | -0.268 (inactive) and -0.321 (inactive)
C=CCN(CCCCC)C(=O)C1N(c2ccc(CCO)cc2)C(=O)C2C(C(=O)O)C3C=CC21O3 (stereo unspecified) | -0.53 (inactive) and -0.482 (inactive) | 0.668 and 0.706 | 0.062 and -0.336 | -2.29 (inactive) and -2.06 (inactive) | -0.0956 (inactive) and 0.477 (inactive) | 0.0364 (inactive) and 0.181 (inactive)
COc1ccc(-c2ccc3c(n2)CCCN3CC(O)CN2CCCc3nc(-c4ccc(Br)cc4)ccc32)cc1 (stereo unspecified) | 0.947 (inactive) and 1.14 (inactive) | 0.717 and 0.257 | -0.309 and 0.613 | -3.36 (inactive) and -1.95 (inactive) |  | 
CCOC(=O)NN=C1C[C@@H](O)[C@@H](O)[C@@H]2[C@@H]3C(=O)N(Cc4ccc5c(c4)OCO5)C(=O)[C@@H]3CC[C@@H]12 | 0.483 (inactive) | 0.586 | 0.132 | -0.24 (inactive) |  | 
COC(=O)C1=C(C)N(Cc2ccccc2)[C@]23O[C@](C(=O)OC)(C(=O)N2[C@@H]1c1ccccc1)[C@H]1C(=O)N(C)C(=O)[C@H]13 | 0.0247 (inactive) and -0.317 (inactive) | 0.706 and -0.282 | -0.979 and 0.027 | -3.58 (inactive) and -1.73 (inactive) |  | 
COCn1c2ccccc2c2nnc(C(C)=O)nc21 | -0.0478 (inactive) and 0.199 (inactive) | -0.392 and -0.333 | -1.12 and -1.29 | 0.732 (inactive) and 0.896 (inactive) |  | 
CCOC(=O)[C@@H]1CC2O[C@]23C[C@@H]1C(=O)N1CCC[C@@H]1[C@H]3O[Si](C)(C)C(C)(C)C (stereo partly specified) | -0.86 (inactive) and -0.342 (inactive) | -0.791 and 0.0241 | -0.662 and 1.63 | -4.09 (inactive) and -1.56 (inactive) | 0.271 (inactive) and 0.387 (inactive) | 0.288 (inactive) and 0.549 (inactive)
COC(=O)C1=C(C)N(Cc2ccccc2)C2=C(C(=O)c3ccccc3)[C@H](c3ccccc3)[C@@](O)(C(=O)OC)C(=O)N2[C@@H]1c1ccccc1 | -0.149 (inactive) and -0.059 (inactive) | 0.675 and 0.323 | -0.467 and 0.501 | -1.74 (inactive) and -0.745 (inactive) |  | 
